From PubChem
This excerpt belongs to a sample that is enriched for hits.
ST2 inh: inhibitors of human ST2 (IL1RL1) binding to IL-33. AlphaLISA ST2-Fc/biotin-IL-33 interaction, 1 h. inhibition, % for hits at 17 µM. 2.3% of 78,000 active. AID 1259354; in the data active means inhibition above about 30%
* hit, by the source's call.

`O=C(NC1CCCCCCC1)c1cn(CC2CCCO2)cc(C(=O)N2CCSCC2)c1=O` (stereo not given) gave ST2 inh inactive.
CN1CCN([C@H]2CN(C(=O)Cc3ccc(F)c(F)c3F)C[C@@H]2O)CC1 was read as ST2 inh inactive.
C=C[C@H]1CN2CC[C@H]1C[C@@H]2CNC(=S)NCc1ccco1 was read as ST2 inh inactive.
CCN(C)c1ccnc(N2CCC3(CC2)CN(C)CCN3C)n1 was read as ST2 inh inactive.
O=c1c(NS(=O)(=O)c2cccs2)ccc2n1C[C@H]1C[C@@H]2CN(S(=O)(=O)c2ccccc2)C1 was read as ST2 inh inactive.
Screening Cc1ccccc1CN1CCN(c2cccc(Cl)c2)CC1 returned ST2 inh inactive.
COc1cc2c(cc1OC)C(C(=O)N1CCC3(CC1)OCCO3)C(c1cccs1)N(C)C2=O (stereo not given) was read as ST2 inh inactive.
Screening O=C(c1cnccn1)N1C[C@@H](c2cc(F)cc(F)c2)[C@@H]2[C@H]1C1CCN2CC1 returned ST2 inh inactive.
For Cc1ccsc1C1N(c2ccccn2)C(=O)C2CCCN21 (stereo not given) the results were ST2 inh inactive.
`O=c1c2ccccc2nc(Cc2ccccc2)n1-c1ccccc1` gave ST2 inh inactive.
`Cn1nc(C2CCCCC2)cc1[C@H]1CN2CC[C@H]1C[C@@H]2CNC(=S)Nc1ccccc1` gave ST2 inh inactive.
CN1CCN(Cc2ccc(F)c(Br)c2)CC1 was read as ST2 inh inactive.
Screening O=[N+]([O-])c1ccc(C(Cl)Cl)o1 returned ST2 inh 64%*.
Screening COc1ccccc1N1CCN(C[C@H]2CN3CC[C@H]2C[C@@H]3CNS(=O)(=O)c2cccs2)CC1 returned ST2 inh inactive.
Screening Cc1ccc(CN2[C@@H]3CC[C@H]2CN(C)C(=O)C3)s1 returned ST2 inh inactive.
Screening CN1CCN(C(=O)Cc2c(C(=O)O)[nH]c3ccccc23)CC1 returned ST2 inh inactive.
`O=[N+]([O-])c1ccc(N2CCN(Cc3ccc(F)c(Br)c3)CC2)cc1` gave ST2 inh 31%*.
